E coli growth-1: E. coli growth inhibition, primary screen, OD600. 330,000 tested, 0.21% active. Escherichia coli growth, 23 h; stronger effect = lower value. AID 1053175, 2014. OD600 absorbance (concentration not given with the values);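 active means OD600 absorbance below the run mean of sample wells minus 3.6 SD, in any replicate, cut at about 0.56 in these data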
AddAB inh: growth inhibition of E. coli expressing H. pylori AddAB, primary screen, AddAB inhibitor project, absorbance; inhibition, % at 11.9 µM; 330,000 tested, 0.29% active; in the data active means inhibition above about 12%;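 further: 0% = vehicle wells of infected cells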
phage Ecoli inh: growth loss of phage-infected E. coli, primary screen, RecBCD inhibitor project, absorbance, with phage, HTS. inhibition, % at 11.9 µM. 360,000 tested, 0.26% active. AID 651602, 2012; in the data active means inhibition above about 11%
E coli growth-2: E. coli V3065 growth inhibition, primary screen, counter-screen for AddAB inhibitor project, absorbance, OD600; 18 h; inhibition, % at 11.9 µM; 330,000 tested, 0.27% active;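 active means inhibition above the campaign's mean inhibition across all tested compounds plus 3 SD, cut at about 9.9% in these data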;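 further: uninfected addAB+ strain grown without phage in ampicillin broth; 0% = DMSO wells and 100% = ciprofloxacin 0.95 µg/ml wells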
Tat transport: E. coli Tat export inhibitors, primary screen, MC4100, TorA-mCherry reporter, fluorescence, single point | 340,000 tested, 0.036% active | inhibition, % at 10 µM;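 active means mean replicate inhibition at least 50% and at least half of replicates individually reaching 50%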;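 further: exported cargo escapes ClpAP degradation while cytoplasmic cargo is degraded and loses fluorescence; 0% = median of neutral control wells and 100% = median of NaSCN control wells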
AddAB conf: growth loss of phage-infected E. coli expressing H. pylori AddAB, confirmation, AddAB inhibitor project, absorbance, E. coli V3065, T4 phage, triplicate | shares compounds with AddAB inh | OD; T4 phage with gene 2 nonsense mutations | inhibition, % at 11.9 µM | 880 tested, 64% active;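 active means mean inhibition above a set limit taken from the earlier primary screen, cut at about 13% in these data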;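 further: higher means less bacterial growth since AddAB block lets phage replicate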
RecBCD counter: growth loss of RecBCD+ E. coli with mutant T4 phage, counter-screen for AddAB inhibitor project, absorbance, V66 E. coli | inhibition, % at 11.9 µM | 880 tested, 73% active | OD growth | shares compounds with AddAB inh;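 active means mean inhibition above the mean of solvent-only control wells plus 3 SD, cut at about 4% in these data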;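 further: optical density read after an 18 h incubation at 37 °C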
Bact viability: bacterial viability inhibition counter-screen, confirmation, counter-screen for AddAB inhibitor project, absorbance; shares compounds with AddAB inh; absorbance (AddAB counterscreen); inhibition, % at 11.9 µM; 880 tested, 35% active; AID 488956, 2010; in the data active means inhibition above about 25%
RecBCD conf: growth loss of phage-infected RecBCD+ E. coli, confirmation, RecBCD inhibitor project, absorbance, E. coli V66, T4 gene 2 phage. 890 tested, 45% active. shares compounds with phage Ecoli inh. inhibition, % at 11.9 µM. AID 651982, 2013. E. coli V66 + T4 2- phage, growth OD;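 active means mean inhibition over triplicates exceeding the hit threshold derived in the original primary screen, cut at about 11% in these data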
Ecoli viability: E. coli viability inhibition, counter-screen for RecBCD inhibitor project, absorbance, high throughput; shares compounds with phage Ecoli inh; absorbance (OD) growth; inhibition, % at 11.9 µM; 890 tested, 29% active; AID 651983, 2013; in the data active means inhibition above about 20%;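 further: E. coli strain V66 grown with compound alone and no phage infection; 0% = bacteria with DMSO vehicle only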
AddAB phage OD: growth loss of phage-infected AddAB-carrying E. coli, confirmation, counter-screen for RecBCD inhibitor project, absorbance, E. coli V3065, T4 phage; shares compounds with phage Ecoli inh; E. coli expressing H. pylori AddAB + T4 phage, OD growth; gene 2 mutant T4, recBCD-deleted host; AID 651984, 2013; 890 tested, 45% active; inhibition, % at 11.9 µM;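 active means mean inhibition above the solvent-only control wells' mean plus 3 SD, cut at about 22% in these data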;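 further: higher means less bacterial growth from phage killing when AddAB is blocked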
* hit, by the source's call; x = no result given; ! = not confirmed by another sample. Shown are actives, neighbours in structure and some others; about 0.51% of the full set was active somewhere.

SMILES | E coli growth-1 | AddAB inh | phage Ecoli inh | E coli growth-2 | Tat transport | AddAB conf | RecBCD counter | Bact viability | RecBCD conf | Ecoli viability | AddAB phage OD
C[C@H]1COc2c(N3CCN(C)CC3)c(F)cc3c(=O)c(C(=O)O)cn1c23 | x | 98* | 100* | 99* | 148* | 102* | 101* | 102* | 104* | 106* | 106*
CS(=O)(=O)N1c2ccccc2[C@]2(Br)CC3C(=O)NC(Cc4ccccc4)C(=O)N3C12 (stereo partly specified) | 0.73 | x | x | x | x | x | x | x | x | x | x
O=C1CC(c2ccc(S(=O)(=O)NC3CC3)cc2)CN1 (stereo unspecified) | 0.74 | 3 | 3 | -1 | -7 | x | x | x | x | x | x
O=C(NC(Cc1ccccc1)C(=O)O)C(=Cc1ccco1)NC(=O)c1ccco1 (stereo unspecified) | 0.71 | x | x | x | x | x | x | x | x | x | x
O=C(Nc1nnc(-c2ccccc2)o1)c1ccc(Cl)cc1 | 0.33* | 13* | 24* | 7 | -13 | 33* | 27* | 21 | 18* | 20* | 20
O=C(N/N=C/c1ccc(O)c(O)c1O)/C(=C/c1ccc([N+](=O)[O-])cc1)NC(=O)c1ccccc1 | x | 16* | 15* | 20* | 7 | 6 | 9.5* | 2 | 0 | 3 | 2
O=C(C=Cc1ccc([N+](=O)[O-])cc1)NCC1CCCO1 (stereo unspecified) | 0.67 | x | x | x | x | x | x | x | x | x | x
CCCC(=O)NC(c1ccco1)c1cc(Cl)c2cccnc2c1O (stereo unspecified) | 0.73 | 16* | 21* | 14* | -2 | 22* | 21* | 17 | 11* | 15 | 24*
CC(=O)N1CCN(c2cc3c(cc2F)c(=O)c(C(=O)O)cn3C2CC2)CC1 | 0.067* | 102* | 96* | 101* | 62* | 99* | 99* | 99* | 101* | 102* | 102*
CC(C)COc1ccc(Cc2cnc(N)nc2N)cc1 | 0.24* | 12* | 16* | 7 | -5 | -1 | 9.2* | 3 | 7 | 5 | 11
CCC(=O)NC(c1ccco1)c1cc(Br)c2cccnc2c1O (stereo unspecified) | x | x | 20* | x | x | x | x | x | 6 | 10 | 18
CC(C)(C)Nc1nc(Cl)nc(Nc2ccccc2)n1 | 0.68 | 3 | 2 | 0 | 2 | x | x | x | x | x | x
COC(=O)C1C(c2ccccc2)NC(=O)N(CCc2cc(OC)c(OC)c(OC)c2)C1C (stereo unspecified) | 0.7 | x | x | x | x | x | x | x | x | x | x
COc1ccc2c(c1)[n+](=O)c(C(C)=O)c(C)n2[O-] | 0.69 | 1 | 1 | 0 | 3 | x | x | x | x | x | x
COc1ccccc1C1C(=C(O)c2ccccc2)C(=O)C(=O)N1CC(C)O (stereo unspecified) | 0.66 | x | x | x | x | x | x | x | x | x | x
NC(=O)C1CC2(CC(c3cccc(NC(=O)C4CCC(=O)N4)c3)=NO2)CN1C(=O)CC(c1ccccc1)c1ccccc1 (stereo unspecified) | 0.71 | x | x | x | x | x | x | x | x | x | x
c1cnc2c(c1)ccc1cccnc12 | 0.33* | 12*! | 12* | 12*! | -1 | 13* | 20* | 7 | 10 | 10 | 6
